Compound activity from PubChem BioAssay.
The full list was thinned out, with hits kept by preference.
Sm TGR inh – inhibitors of Schistosoma mansoni thioredoxin glutathione reductase; Q962Y6; purified TGR, DTNB reduction, TNB absorbance 405 nm; AID 485364; 360,000 tested, 3% active; Potency, µM (highest dose often 114 µM), most hits filed as inhibitors; note: nearly all actives have a fitted effect of over 60% in size
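TGR 20 nM + NADPH 100 uM (dispensed conc.), cpd preinc 15 min RT; start with NADPH (500 uM addition) then DTNB (15 mM addition). Kinetic TNB absorbance, 405 nm filter. Four-parameter Hill fit across titration.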
Tb PYK inh – T. brucei pyruvate kinase inhibition; AID 624173; Potency, µM (top dose mostly 76.8 µM), most hits filed as inhibitors; Q57TT1; TbPYK enzyme, Kinase-Glo Plus ATP luminescence, 45 min; 410,000 tested, 0.12% active; note: nearly all actives have a fitted effect of over 50% in size
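T. brucei PYK with substrate was exposed to pin-transferred compounds across a concentration series, then started with 130 uM ADP (final). After 45 min at room temperature, Kinase-Glo Plus luminescence was read, normalized and curve-fitted.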
Cycloheximide cs – counter-screen for Shiga toxin inhibitors: cycloheximide protein synthesis inhibition | 300,000 tested, 12% active | max response, % | cell reporter, cycloheximide protein synthesis inhibition counterscreen | AID 2314; in the data active = max response mostly above about 13%, no sharp cut-off; inactive = mostly below about 14%; note: read at 38.3 µM for the half of the compounds with a filed dose
LmPK inhibitor – blocks Leishmania mexicana pyruvate kinase activity; 290,000 tested, 0.37% active; Potency, µM (doses to about 57.5 µM), usual class: inhibitors; AID 1721; purified LmPK, Kinase-Glo ATP luminescence, 1 h; Q27686
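0.1 nM LmPK, 0.5 mM PEP, 0.1 mM ADP; 50 mM imidazole pH 7.2, 7 mM MgCl2, 50 mM KCl; 1 h RT. Kinase-Glo luminescence readout, normalized to no-enzyme (full inhibition) and uninhibited wells.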
Shiga inhibitor – Shiga toxin inhibition | AID 2315 | 290,000 tested, 9.2% active | Vero cells, Shiga toxin protein synthesis inhibition reporter | inhibition, % at 38.7 µM; in the data active = inhibition mostly above about 28%, no sharp cut-off; inactive = mostly below about 43%
FBPA Giardia inh – blocks Giardia fructose-bisphosphate aldolase activity; A8B2U2; purified Giardia FBPA; Potency, µM (doses to about 59.6 µM), most hits filed as inhibitors; 290,000 tested, 0.71% active; AID 2451; note: nearly all actives have a fitted effect of over 55% in size
Target sequence (A8B2U2 whole entry, looked up): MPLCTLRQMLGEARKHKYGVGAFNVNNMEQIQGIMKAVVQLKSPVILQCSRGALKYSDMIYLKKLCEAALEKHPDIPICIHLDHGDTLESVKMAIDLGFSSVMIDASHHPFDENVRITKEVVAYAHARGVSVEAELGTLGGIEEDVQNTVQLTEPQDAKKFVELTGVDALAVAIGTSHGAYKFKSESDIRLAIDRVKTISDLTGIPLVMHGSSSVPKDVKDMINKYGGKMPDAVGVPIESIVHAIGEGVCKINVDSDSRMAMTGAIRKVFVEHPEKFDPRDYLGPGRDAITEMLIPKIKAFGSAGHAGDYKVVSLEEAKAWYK
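40 nM FBPA preincubated 10 min at RT with compound (up to 57.5 uM final), then substrate plus GAPDH/TPI/NAD/arsenate coupling and diaphorase/resazurin added. Fluorescence read after 20 min at RT, 525/598 nm.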
Large screens that a line does not name were inactive. Unless noted, calls come from the whole dose curve; as a rule, active = well fitted curve in the direction sought with a large enough effect; inconclusive = small, poorly fitted or top-dose-only effect, or another doubt; inactive = no such curve, though single readings can be large; an effect the other way counts as inactive or inconclusive.

COc1ccc(C(=O)OCCOc2ccccc2C(C)=O)c(O)c1	Cycloheximide cs 13
Cc1cccc(NC(=S)N/N=C/C(C)c2ccccc2)c1C (stereo not drawn)	Tb PYK inh inconclusive
Cc1ccc(Nc2nc(-c3cccnc3)cs2)cc1Cl	Cycloheximide cs 44
CCOc1ccc(NS(=O)(=O)c2c(C)nc3sc(C)c(C)n3c2=O)cc1	none (no result: Cycloheximide cs, LmPK inhibitor, Shiga inhibitor, FBPA Giardia inh)
CC(=O)Nc1ccc(C(=O)CSc2nnnn2C2CCCC2)cc1	Cycloheximide cs 15
OCc1ccc2c(c1)c(-c1ccc3c(c1)OCCO3)c(-c1ccccc1)n2-c1ccccc1	none (no result: Cycloheximide cs, LmPK inhibitor, Shiga inhibitor, FBPA Giardia inh)
O=[N+]([O-])c1cc(C2Nc3cccc4cccc(c34)N2)ccc1Cl	none
CCn1c(O)c(C=NC2CCCC2)sc1=S	Cycloheximide cs 33.6
COc1ccc(S(=O)(=O)N2CCN(c3nn(C)c(=O)n(C)c3=O)CC2)cc1	none (no result: Cycloheximide cs, LmPK inhibitor, Shiga inhibitor, FBPA Giardia inh)
COc1ccc2oc(C(=O)Nc3ccc(C)cn3)c(C)c2c1	none (no result: Cycloheximide cs, LmPK inhibitor, Shiga inhibitor, FBPA Giardia inh)
CCc1ccccc1NC(=O)CN(C)Cc1c(O)ccc2ccccc12	Sm TGR inh 0.71µM
OCCC1CN(Cc2ccc3cc(Cl)ccc3n2)CCN1Cc1ccsc1 (stereo not drawn)	Sm TGR inh 35µM
O=C(Nc1cc(Cl)cc(Cl)c1)c1coc(=O)c(Br)c1	Sm TGR inh inconclusive, Cycloheximide cs 24.1, Shiga inhibitor 38.7
CC(C)CN(C(=O)C1=NN(c2ccccc2)C(=O)CC1)c1c(N)n(Cc2ccccc2)c(=O)[nH]c1=O	none (no result: Cycloheximide cs, LmPK inhibitor, Shiga inhibitor, FBPA Giardia inh)
Cc1c(-c2ccccc2)nnn1-c1ccc(F)cc1F	Cycloheximide cs 45, Shiga inhibitor 73
CCOc1cc(C(c2c(C)[nH][nH]c2=O)c2c(C)[nH][nH]c2=O)cc(Cl)c1O	Sm TGR inh 35µM, FBPA Giardia inh inconclusive
CCN1CCN(C(=O)c2c(C)nn(-c3ccc(F)cc3)c2-n2cccc2)CC1	none (no result: Cycloheximide cs, LmPK inhibitor, Shiga inhibitor, FBPA Giardia inh)
COC(=O)[C@@H]1C[C@@H]2CC[C@@H](O)C[C@@H]2N1Cc1ccccc1OS(=O)(=O)c1ccc(C)cc1	Sm TGR inh 28µM
CC1(C)CC(=O)C2=C(C1)OC(N)=C(C#N)C2c1cn(-c2ccccc2)nc1-c1ccccc1 (stereo not drawn)	Cycloheximide cs 18.0
O=c1oc2c(CN3CCN(CCO)CC3)c(O)ccc2cc1-c1ccccc1	none (no result: Cycloheximide cs, LmPK inhibitor, Shiga inhibitor, FBPA Giardia inh)
CN(C)c1ccc(CNC(=O)c2ccccc2NC(=O)c2nsc3ccccc23)cc1	none (no result: Cycloheximide cs, LmPK inhibitor, Shiga inhibitor, FBPA Giardia inh)
COc1ccc(CC(=O)Nc2ccc(-c3cn4ccccc4n3)cc2)cc1OC	none
CCc1ccc(Nc2ccc3nonc3c2[N+](=O)[O-])cc1	none (no result: Sm TGR inh, Cycloheximide cs, LmPK inhibitor, Shiga inhibitor, FBPA Giardia inh)
O=C(NCc1n[nH]c(=S)n1-c1cccc(Cl)c1)c1cccs1	Tb PYK inh inconclusive
CCCCOC(=O)Nc1ccc(S(=O)(=O)Nc2ccc([N+](=O)[O-])cc2)cc1	none
Cc1ccc(N=Nc2ccc3ccccc3c2O)cc1	Cycloheximide cs 44 (no result: Shiga inhibitor)
Cc1ccc(/C=C2\C(=O)NC(=O)N(Cc3ccccc3Cl)C2=O)o1	Sm TGR inh inconclusive
O=C(COC(=O)c1ccccc1Br)NCc1ccccc1	Cycloheximide cs 24
CC1(c2ccccc2Br)NC(=O)N(CC(=O)NC2CCCCC2)C1=O (stereo not drawn)	none (no result: Cycloheximide cs, LmPK inhibitor, Shiga inhibitor, FBPA Giardia inh)
COc1ccccc1N1CCN(C(=O)CSc2nc3ccccc3o2)CC1	Cycloheximide cs 40.5, Shiga inhibitor 110.5
CNC(=S)Nc1ccc(OCc2ccccc2)cc1	Cycloheximide cs 43.8, Shiga inhibitor 47.7
CC(=O)N(/N=C1\Sc2ccccc2C1=O)c1cccc(C)c1	Cycloheximide cs 58.2, Shiga inhibitor 141.6
Cn1c2nc3ccccc3c-2nc2ccccc21	none (no result: Sm TGR inh, Cycloheximide cs, LmPK inhibitor, Shiga inhibitor, FBPA Giardia inh)
CCCCN1C(=O)C(=O)N(c2ccccc2)C1=S	Cycloheximide cs 66.6, Shiga inhibitor active
O=C(OCc1ccc(F)cc1Cl)c1ccccn1	Cycloheximide cs 20, LmPK inhibitor inconclusive
O=C(O)CO	none (no result: Sm TGR inh, Tb PYK inh, LmPK inhibitor)
Cc1cc(Sc2nnc(/N=C/N(C)C)s2)c2ccccc2n1	Sm TGR inh 3.5µM
COC(=O)c1cccc(N2CCCC2=O)c1	none
c1ccc(C2Oc3ccccc3C3CC(c4cccs4)=NN32)cc1 (stereo not drawn)	Sm TGR inh inconclusive, Cycloheximide cs 56.4, Shiga inhibitor 104.7
CCN(CC)C(=O)C(=O)Nc1ccc(OCc2ccccc2)cc1	Cycloheximide cs 13.8
O=S(=O)(NCc1cn2ccsc2n1)c1cccs1	Cycloheximide cs 23
CCOc1ccc(CCNC(=O)CCc2cn(Cc3ccc(C)cc3)c3ccccc23)cc1	none (no result: Cycloheximide cs, LmPK inhibitor, Shiga inhibitor, FBPA Giardia inh)
CC(=O)c1ccc(NC(=O)C(C)OC(=O)c2ccc3c(c2)nc(C)n3-c2ccccc2)cc1 (stereo not drawn)	Cycloheximide cs 29, Shiga inhibitor 45
